# Assay outcomes as filed in PubChem.
# Hits are enriched below; roughly 1.4% of the tested compounds scored in any of these assays.
# Vif-APOBEC3G blk = qHTS for Inhibitors of Vif-A3G Interactions: qHTS; DNA dC->dU-editing enzyme APOBEC-3G (Homo sapiens), Q9HC16; HeLa A3G-eYFP + Vif (tagged APOBEC3G with the HIV-1 protein that degrades it), YFP fluorescence, overnight; Potency, µM (titrated, usually from 46.1 µM), for the others: at the top dose activity, negative = active, hits mostly inhibitors; 0.076% of 410,000 active; AID 602310, 2012; further: potency means the concentration at half of the fitted maximal effect; on the % scale 0 is the no-effect control and ±100 the full control effect; nearly all actives have a fitted effect of over 60% in size
# Target sequence (Q9HC16 whole entry, looked up): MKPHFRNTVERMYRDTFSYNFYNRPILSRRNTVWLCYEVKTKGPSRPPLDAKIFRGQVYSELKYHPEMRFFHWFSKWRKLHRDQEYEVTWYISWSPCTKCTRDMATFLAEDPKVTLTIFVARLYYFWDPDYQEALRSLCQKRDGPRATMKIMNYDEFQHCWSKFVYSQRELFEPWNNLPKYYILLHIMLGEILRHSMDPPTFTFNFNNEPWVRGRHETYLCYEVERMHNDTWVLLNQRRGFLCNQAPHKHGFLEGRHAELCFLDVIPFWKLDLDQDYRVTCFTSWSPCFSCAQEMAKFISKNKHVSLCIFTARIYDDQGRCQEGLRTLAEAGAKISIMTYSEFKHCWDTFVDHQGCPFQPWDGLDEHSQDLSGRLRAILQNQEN
#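 Read-out is eYFP fluorescence (Ex 488/Em 500-530) from Vif-expressing HeLa A3G-eYFP cells; more signal means A3G escaped Vif-mediated degradation. Cells plated overnight, compound pinned in, incubated overnight at 37 deg C.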
# TSG101-PTAP inh = qHTS Assay for Iinhibitors of HIV-1 Budding by Blocking the Interaction of PTAP/TSG101. Tumor susceptibility gene 101 protein (Homo sapiens), Q99816. Fluorescence polarization, FITC-PTAP peptide / Tsg101 binding. Potency, µM (highest dose often 115 µM), for inactives: at the highest dose activity change, negative = inhibition, hits mostly inhibitors. 340,000 tested, under 10 active; active means well fitted inhibition curve with a large enough effect in the main read-out, with a control signal flat, not every such curve was filed as active; inconclusive means small, poorly fitted or top-dose-only effect, or effect the other way, or a change in a side signal; inactive means no such curve, though single readings can be large or run the other way; further: potency means the concentration at half of the fitted maximal effect; % of control where 0% means no effect
# Target sequence (Q99816 whole entry, looked up): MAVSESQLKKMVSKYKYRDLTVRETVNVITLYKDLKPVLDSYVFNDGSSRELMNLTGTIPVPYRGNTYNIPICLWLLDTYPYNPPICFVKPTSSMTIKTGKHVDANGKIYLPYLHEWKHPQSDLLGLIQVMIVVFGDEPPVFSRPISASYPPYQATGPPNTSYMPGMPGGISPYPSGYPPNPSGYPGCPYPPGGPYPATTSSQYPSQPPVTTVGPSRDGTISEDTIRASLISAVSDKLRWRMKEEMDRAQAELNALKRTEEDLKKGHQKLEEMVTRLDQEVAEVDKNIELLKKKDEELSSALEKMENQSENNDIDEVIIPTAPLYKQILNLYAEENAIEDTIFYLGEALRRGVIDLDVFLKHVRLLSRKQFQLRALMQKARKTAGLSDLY
#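 Fluorescence polarization binding of Tsg101 binding domain (10 uM final) to FITC-labeled PTAP peptide (50 nM final) in HEPES pH 7.5 buffer with NaCl, Tween 20, EDTA, TCEP. Compounds added before peptide; binding 20 min at RT.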
# pAkt inh = HTS Assay for Inhibitors of Akt Phophorylation: Primary Screen. Neuro2A IGF-stimulated pAkt S473 HTRF, 20 min; stronger effect = lower value. activity change, % for hits at 50 µM. 0.32% of 360,000 active; in the data active means activity change below about -80%; inconclusive means mostly about -51% to -80%; further: on the % scale 0 is the no-effect control and ±100 the full control effect
#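 Neuro2A cells in DMEM with 0.5% FBS, overnight at 37 deg C, given compound at single 50 µM final, then IGF (6 nM final) for 20 min at 37 deg C. Lysed; phospho-Akt Ser473 by HTRF after 24 h, 665/615 ratio.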
# 12-LOX inh = Primary qHTS assay for inhibitors of human arachidonate 12S-lipoxygenase (ALOX12): Round 2 | purified 12hLO, xylenol orange hydroperoxide absorbance | Potency, µM (top dose mostly 108 µM), inactives show at the highest dose activity change, negative = inhibition, actives largely listed as inhibitors | Polyunsaturated fatty acid lipoxygenase ALOX12 (Homo sapiens), P18054 | 1.1% of 580,000 active; further: potency means the concentration at half of the fitted maximal effect; on the % scale 0 is the no-effect control and ±100 the full control effect
#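 Purified human 12hLO at 150 nM in 25 mM Hepes, 0.01% Triton X-100, pH 7.0, preincubated 15 min at room temperature with compound. Reaction started with 40 uM arachidonic acid, 30 min at room temperature. Hydroperoxide measured by Fe-xylenol orange, 573/405 nm absorbance ratio.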
# ASM inhibitor = Inhibitors of Secretory Acid Sphingomyelinase (S-ASM): qHTS; Sphingomyelin phosphodiesterase (Homo sapiens), P17405; placental ASM, HMU-PC fluorogenic substrate, 60 min; Potency, µM (highest dose often 57.5 µM), without a hit: at the top dose activity change, negative = inhibition, most hits filed as inhibitors; 0.006% of 340,000 active; further: potency means the concentration at half of the fitted maximal effect
#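 HMU-PC0 cleavage (9 uM final) by human placental ASM, 60 min at 37 °C following 10 min compound exposure at RT; stopped at pH 10, fluorescence Ex 386/Em 447 nm.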
# Vif-A3F inh = qHTS for Inhibitors of Vif-A3F Interactions: qHTS. HeLa A3F-eYFP + Vif (tagged APOBEC3F with the HIV-1 protein that degrades it), YFP fluorescence increase. Potency, µM (top dose mostly 46.1 µM), inactives show at the top dose activity, negative = active. 0.2% of 390,000 active. AID 602313, 2012; further: potency means the concentration at half of the fitted maximal effect; % of control where 0% means no effect; nearly all actives have a fitted effect of over 65% in size
#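 HeLa cells stably expressing A3F-eYFP plus Vif, plated and incubated overnight at 37 deg C, then exposed to compounds overnight at 37 deg C. Blocked degradation read as raised yellow fluorescence (Ex 488/Em 500-530).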
# An asterisk follows results filed as active; i = inactive; u = inconclusive; x = no result given; ! = not active in a repeat; [ ] = dose if it differs, or a comment. Unless noted, the call rests on the fitted dose curve; in most records, active means well fitted curve in the direction sought with a large enough effect; inconclusive means small, poorly fitted or top-dose-only effect, or another doubt; inactive means no such curve, though single readings can be large; an effect the other way counts as inactive or inconclusive.
SMILES,Vif-APOBEC3G blk,TSG101-PTAP inh,pAkt inh,12-LOX inh,ASM inhibitor,Vif-A3F inh
Nc1nccnc1C(=O)NCc1ccccc1CN1CCCCC1,x,x,x,-36.9%,x,x
CCCCOc1ccc2c(c1)/C(=C(\C(Cl)=C(Cl)Cl)[N+](=O)[O-])N2,u,u,i,u,64.1%,22.4µM*
Nc1nc2c(s1)C(c1cc(Cl)ccc1F)CC(=O)N2 (stereo not drawn),x,x,x,35.5µM*,x,x
Oc1cccc(/C=N/NC(=S)Nc2cccnc2)c1O,-7.7%,-0.7%,i,44.7µM*,0.7%,6.0%
O=C(O)c1cc(=O)c2ccccc2[nH]1,2.4%,3.2%,i,12.6µM*!,4.8%,0.8%
CN(Cc1ccc(C(C)(C)C)cc1)C(=O)C1CCN(C(=O)c2ccc(C(F)(F)F)cc2)CC1,x,x,x,-46.7%,x,x
Cc1nnc(NC(=O)CSc2nccn2C)s1,-5.8%,-6.5%,i,-5.2%,1.5%,-21.5%
Brc1ccccc1-c1nc(-c2ccncc2)no1,x,x,x,8.4%,x,x
Clc1cccc(Cc2c(-c3ccco3)nc3ccc(Br)cn23)c1,u,x,i,11.2µM*,x,x
COc1ccc(/C=C/C(=O)OCC(=O)Nc2ccc(Cl)c(S(=O)(=O)N(C)C)c2)cc1OC,-6.9%,-6.0%,i,0.794µM*,-11.4%,9.0%
Cc1ccc(S(=O)(=O)n2cccc2/C=C/[N+](=O)[O-])cc1,u,x,i,35.5µM*,x,-0.4%
CCOc1ccc(C2CCCN2C(=O)c2nn(C)c(=O)c3ccccc23)cc1 (stereo not drawn),x,x,x,-2.2%,x,x
CCOc1ccc(N=C2NN=C(c3cc(C)n(CC4CCCO4)c3C)CS2)cc1 (stereo not drawn),1.1%,-1.0%,i,39.8µM*,-1.7%,15.8%
COCCNC(=S)N/N=C(\C)CCc1ccc2c(c1)OCO2,-0.6%,-2.7%,i,282.0%,-1.4%,-7.9%
O=S(=O)(c1cc(Cl)ccc1Cl)N1CCCC1c1nnc2ccccn12 (stereo not drawn),x,x,x,10.6%,x,x
FC(F)(F)c1ccccc1NC(=S)NN=C1CCCCCC1,u,-2.1%,i,u,-2.1%,6.31µM*
COc1ccc(-n2sc3ccc(F)cc3c2=O)cc1,-7.6%,x,i,1.12µM*,-1.4%,u
Cc1noc(-c2ccccc2[N+](=O)[O-])c1-c1ccccc1[N+](=O)[O-],x,x,x,-17.5%,x,x
CC(C)COc1ccc(C(=O)N/C(=C/c2cccc([N+](=O)[O-])c2)C(=O)O)cc1,10µM*,u,i,27.9%,1.9%,-9.4%
CN1CCCN(C(=O)c2ccc(Cl)cc2)c2ccccc21,x,x,x,31.6µM*,x,x
Cc1cc(COc2ccccc2OCCN2CCN(C)CC2)no1,-0.9%,0.4%,-103.7%*,90.5%,4.4%,-9.0%
CCCN(CC1CC1)C(=O)COc1ccccc1C(=O)NCc1ccccc1,0.6%,-6.5%,-110.0%*,0.0%,-2.2%,6.5%
Cc1cc(NC(=O)CSc2nc(NC3CC3)c3ccccc3n2)no1,x,x,x,0.6%,x,x
O=[N+]([O-])c1ccc(-c2csc(Nc3cccc4ccccc34)n2)cc1,x,x,x,-5.5%,x,x
O=C1c2ccccc2CN1C1CCN(Cc2cccc3ccccc23)CC1,x,x,x,50.1µM*,x,x
SMILES,Vif-APOBEC3G blk,TSG101-PTAP inh,pAkt inh,12-LOX inh,ASM inhibitor,Vif-A3F inh
COc1cc2c3nnc(-c4ccc(F)cc4)c-3cn(Cc3ccccc3F)c2cc1OC,u,u,i,-25.4%,5.9%,25.1µM*
COc1ccc([C@H]2[C@H](C(=O)C(C)(C)C)N3N=Cc4ccccc4C3[C@]23N=C(c2ccccc2)OC3=O)cc1OC (stereo partly drawn),-6.5%,-0.3%,-106.4%*,x,-2.1%,4.2%
CC(=O)C1=C(c2ccccc2)NC(=S)NC1c1cc(Cl)c(OC(C)C)c(Cl)c1 (stereo not drawn),-17.5%,-3.3%,i,28.2µM*,-11.4%,2.2%
Cc1onc(-c2ccccc2)c1C(=O)NC(=S)NNC(=O)c1cc(-c2ccc(F)cc2)n[nH]1,3.2%,-1.5%,i,44.7µM*,-1.4%,4.8%
N#Cc1cc([N+](=O)[O-])ccc1NC(=O)COC(=O)C1(c2ccc(F)cc2)CCCC1,x,x,x,-23.3%,x,x
CC1(OC(=O)C2CCCC2)C(=O)C=C2C=C(c3ccsc3)OC=C2C1=O (stereo not drawn),0.4%,-8.7%,i,7.94µM*,-2.9%,4.2%
COCCn1c(-n2nc(C)cc2C)nc2c1c(=O)n(CCc1ccccc1)c(=O)n2C,x,x,x,31.8%,x,x
NC(=O)COc1ccc(/C=C2\C(=O)ON=C2c2ccccc2)cc1,-16.3%,-2.9%,i,7.08µM*,1.4%,u
C/C(=N\NC(=O)c1cccs1)c1ccc(Cl)cc1,x,x,x,-1.5%,x,x
CC[C@@H](C)[C@H]1O[C@]2(CC[C@@H]1C)C[C@@H]1C[C@@H](C/C=C(\C)[C@@H](O[C@@H]3C[C@H](OC)[C@H](O[C@H]4C[C@H](OC)[C@@H](O)[C@H](C)O4)[C@H](C)O3)[C@@H](C)/C=C/C=C3\CO[C@@H]4[C@@H](O)C(C)=C[C@@H](C(=O)O1)[C@]34O)O2,x,x,x,0.0%,x,x
O=C1N=c2ccc(Br)cc2=C1c1sc(=S)n(NS(=O)(=O)c2ccccc2)c1O,9.1%,-3.6%,i,35.5µM*,-8.2%,7.3%
CCNC(=S)N/N=C1\CCCCc2ccccc21,-2.4%,0.3%,i,u,5.8%,u
CC(C1CC1)N(Cc1ccccc1)S(=O)(=O)c1ccc(Cl)cc1 (stereo not drawn),x,x,x,-1.1%,x,x
O=C(O)Cc1nc(-c2cccnc2)sc1-c1ccc(Br)cc1,-0.6%,-1.4%,i,28.2µM*,3.7%,-0.8%
O=C(O)c1ccccc1Nc1cc(Cl)ccc1C(=O)O,x,x,x,-22.3%[12.5 µM],x,x
S=C(NC1CCCCC1)NN(c1ccccc1)c1ccccc1,-2.6%,-1.6%,i,39.8µM*,-1.1%,2.9%
C[N+](C)(C)CCCC#CC#CCCC[N+](C)(C)C,x,x,x,39.8µM*,x,x
Cc1ccc(S(=O)(=O)NCCC(=O)Nc2nccs2)cc1C,x,x,x,6.7%,x,x
CCOc1cccc(C(=O)NC(=S)Nc2cccc(NC(=O)c3ccccc3Cl)c2)c1,0.4%,0.2%,i,11.2µM*,-9.1%,6.2%
O=S(=O)(c1ccc(Cl)c(C(F)(F)F)c1)N1CCN(CC(O)COCC2CCCO2)CC1 (stereo not drawn),-5.4%,-6.0%,i,0.562µM*,0.1%,3.1%
O=C(CN1C(=O)NC(c2ccccc2Cl)C2=C1COC2=O)Nc1ccc(F)c(Cl)c1 (stereo not drawn),x,x,x,-1.1%,x,x
FC(F)(F)c1ccccc1-c1cncnc1Nc1ccccc1,x,x,x,25.1µM*,x,x
Cc1cccc(Nc2nc(-c3ccccc3)nc3ccccc23)c1,-4.0%,x,x,0.0%,x,-10.0%
